Source: ChEMBL document CHEMBL1157539, “Thousands of chemical starting points for antimalarial lead identification” (Nature, 2010)

Assays:
Assay type in all cases: functional
Plasmodium falciparum [1] = assay: GSK_TCMDC: Inhibition of Plasmodium falciparum 3D7 in whole red blood cells, using parasite LDH activity as an index of growth. Test compounds present at 2uM
Plasmodium falciparum [2] = assay: GSK_TCMDC: Inhibition of Plasmodium falciparum Dd2 in whole red blood cells, using parasite LDH activity as an index of growth. Test compounds present at 2uM
HepG2 = assay: GSK_TCMDC: Percent inhibition of human HepG2 cell line. Test compounds present at 10uM.

SMILES | Inhibition (Plasmodium falciparum [1]) | Inhibition (Plasmodium falciparum [2]) | Inhibition (HepG2)
COc1cccc(CCNCCCCCCNCCc2ccc(Cl)cc2)c1.Cl | 100% | 3% | 32%
CCN(CC)C(=O)c1cccc(C=Cc2ccc(-c3c(C)[nH]c(C)c(Cl)c3=O)cc2)c1 | 96% | 96% | 9%
O=C(/C=C/c1ccc(Cl)c(Cl)c1)NCCCCCN1CCCN(C(=O)Nc2cccc(Cl)c2)CC1 | 100% | 2% | 11%
N=c1cc(C=Cc2ccc(O)cc2)[nH]c2ccccc12 | 100% | 14% | 15%
Cn1nccc1C(=O)NCCNCc1cccc(-c2cccc(-c3nc4cc(F)ccc4[nH]3)c2)c1.O=C(O)C(F)(F)F | 100% | 7% | 38%
O=C(NCCCCN1CCC(c2ccc(Br)cc2)CC1)c1ccc(NC(=O)c2ccc(Cl)cc2)cc1 | 100% | 86% | 17%
Cc1cc(CN2CCCC(OC(c3ccc(F)cc3)c3ccc(F)cc3)C2)ccc1O (stereo not drawn) | 89% | 82% | 28%
Cc1cccc2nc(-c3cccc(-c4ccc(C(=O)NCCc5ccc(O)c(=O)[nH]5)cc4)c3)[nH]c12 | 85% | 30% | 20%
CCCNCc1ccc(-c2ccc(CN(CCOC)C(=O)c3ccc([N+](=O)[O-])c(C)c3)cc2)nc1.O=C(O)C(F)(F)F | 97% | 23% | 2%
FC(F)(F)c1ccc2[nH]c(-c3ccc(-c4ccc(CNCc5ccccc5)cc4)cc3)nc2c1.O=C(O)C(F)(F)F | 100% | 96% | 22%
O=C(/C=C/c1ccc(Cl)c(Cl)c1)NCCCCCN1CCC(NC(=O)NC2CCCCC2)CC1 | 96% | 44% | 22%
Cn1nc(C(=O)N2CCC(c3[nH]ncc3Cc3ccccc3)CC2)c2ccccc2c1=O | 95% | 95% | 5%
O=C(O)C(=O)O.Oc1ccccc1CN1CCN(C(c2ccccc2)c2ccccc2)CC1 | 98% | 90% | 0%
CC(C)c1cccc(OCC2CCN(c3ccc(C(=O)Nc4ccccc4)cn3)CC2)c1 | 95% | 90% | 9%
CN(c1ccc(F)cc1)S(=O)(=O)c1ccc(Cl)c(C(=O)Nc2cccc(C#N)c2)c1 | 95% | 58% | 5%
CN(C)CCCOc1cccc(NC(=O)Nc2ccc(Cl)c(Cl)c2)c1.O=C(O)C(F)(F)F | 90% | 8% | 6%
CCOC(=O)N(C)/N=C/[C@H](CCc1ccccc1)NC(=O)[C@H](CC(C)C)NC(=O)c1cc2cccc(OC)c2o1 | 86% | 70% | 2%
c1ccc2cc3c(Nc4ccc(N5CCCCCC5)cc4)ccnc3cc2c1 | 94% | 76% | 10%
O=C(NCC(CCCN1CCC(c2c[nH]c3ccccc23)CC1)c1ccccc1)Nc1ccc(Cl)c(Cl)c1 (stereo not drawn) | 100% | 64% | 38%
COc1ccc(C(=O)NC(c2ccc(Cl)cc2Cl)c2cc(Cl)c3cccnc3c2O)cc1 (stereo not drawn) | 84% | 48% | 46%
O=C(Nc1cccc(CN2CCN(Cc3ccc(O)cc3)CC2)c1)c1ccc(Cl)c(Cl)c1.O=C(O)C(F)(F)F | 100% | 95% | 30%

SMILES | Inhibition (Plasmodium falciparum [1]) | Inhibition (Plasmodium falciparum [2]) | Inhibition (HepG2)
O=C(/C=C/c1ccc(-c2nc3cc(F)c(F)cc3[nH]2)cc1)NCc1ccc(Cl)c(Cl)c1 | 100% | 24% | 14%
C=CCN1C(=O)C(C(C)=O)=C(O)C1c1ccccc1 (stereo not drawn) | 93% | 97% | 41%
Cl.ON=C1c2cc(OCCN3CCCCC3)c(Cl)cc2-c2cc(Cl)c(OCCN3CCCCC3)cc21 | 97% | 98% | 99%
Cc1cnc(CN(Cc2ccc(-c3ccc(CNCCc4ccc(S(C)(=O)=O)cc4)cn3)cc2)C(=O)c2nn(-c3ccccc3)nc2C)cn1.O=C(O)C(F)(F)F | 84% | 21% | 11%
CC(C)(C)Nc1cc(C2CC2)nc(-c2ccccn2)n1 | 88% | 75% | 0%
COc1cc2nc(NCC3CCN(c4nc(N)c5cc(OC)c(OC)cc5n4)CC3)nc(N)c2cc1OC | 92% | 73% | 12%
Cc1cc(N[C@@H](Cc2ccccc2)C(=O)NC2CCCC2)nc(NCCCOC(C)C)n1.O=C(O)C(F)(F)F | 92% | 43% | 0%
COc1ccc(N2CCN(CCCCNC(=O)c3ccc(NC(=O)c4ccc(Cl)c(Cl)c4)cc3)CC2)c(OC)c1 | 100% | 98% | 23%
O=C(Cc1cccc2ccccc12)NC1CCN(c2ccnc3cc(Cl)ccc23)C1.O=C(O)C(F)(F)F (stereo not drawn) | 82% | 97% | 13%
COc1ccccc1C(=O)Nc1cccc(N2CCC(NCc3ccc(-n4cccn4)cc3)CC2)c1 | 86% | 30% | 9%
Cl.OCCNc1nc(Nc2cccc(O)c2)nc2ccccc12 | 96% | 55% | 3%
Fc1ccc2[nH]ccc(=NN=Cc3ccccc3Cl)c2c1 | 100% | 39% | 3%
Cc1cc(-c2ccc(NC(=O)Nc3ccc4nccc(N5CCN(C)CC5)c4c3)cc2C)cc(C)n1.Cl | 100% | 76% | 0%
CS(=O)(=O)CCNCc1nc(-c2ccc3c(Nc4ccc(F)c(O)c4)ccnc3c2)cs1 | 95% | 84% | 0%
CC(C)(C)OC(=O)NCc1ccc(Nc2nnc(-c3cccc(C(=O)NCc4cc(C(F)(F)F)cc(C(F)(F)F)c4)c3)o2)cc1 | 90% | 13% | 4%
Clc1cccc(CNc2nc(NCCc3c[nH]cn3)nc(NC3CCCCC3)n2)c1 | 98% | 0% | 17%
Cc1cccc(Cl)c1S(=O)(=O)N1CCCCC(c2ccc(C(F)(F)F)cc2)=N1 | 100% | 100% | 5%
COc1ccc(CN(C)CCCOc2ccc(NC(=O)c3cccc4c(=O)c5cccc(F)c5[nH]c34)cc2)cc1OC | 100% | 96% | 6%
O=C(O)C(F)(F)F.c1cc(CNC2CCCC2)cc(-c2ccc(CNc3ccc4ncccc4c3)cc2)c1 | 98% | 24% | 32%
O=C(O)C(F)(F)F.Oc1ccc(CN2Cc3ccccc3OC3(CCN(Cc4c[nH]c5cnccc45)CC3)C2)cc1 | 100% | 3% | 17%
CC(C)(C)OC(=O)N1CCC(C2CCN(C(=O)OC(C)(C)C)CC2)CC1 | 86% | 28% | 0%

SMILES | Inhibition (Plasmodium falciparum [1]) | Inhibition (Plasmodium falciparum [2]) | Inhibition (HepG2)
N=C(N)NCCN(Cc1ccccc1)c1ccc(Cl)cc1 | 100% | 99% | 0%
Cc1nn(-c2ccccc2)nc1C(=O)NC1CCN(CCNC(=O)c2ccc(Cl)c(Cl)c2)CC1.O=C(O)C(F)(F)F | 89% | 5% | 15%
COc1ccc2nccc([C@@H](O)CN3CCC(NC(=O)c4ccc(-c5ccc(C#N)cc5)cc4)CC3)c2c1 | 100% | 91% | 42%
COc1cccc(CNC(=O)c2ccnc(-c3cccc(CN(C)C4CCN(C)CC4)c3)c2)c1.O=C(O)C(F)(F)F | 100% | 46% | 19%
O=C(O)C(F)(F)F.O=[N+]([O-])c1cccc(CNCC2CCC(CNCc3cccc([N+](=O)[O-])c3)CC2)c1 (stereo not drawn) | 100% | 76% | 39%
O=S1(=O)C=C(c2ccccc2)CC1 | 97% | 44% | 57%
O=c1cc(NCCCN(Cc2ccccc2)Cc2ccccc2)[nH]c2ccccc12 | 100% | 93% | 7%
COc1cc(NC(=O)/C=C/c2ccccc2Cl)cc(OCCN2CCC(O)(c3ccccc3)CC2)c1.O=C(O)C(=O)O | 100% | 46% | 48%
COc1ccc(-c2ccc(NC(=O)c3ccc(C#N)cc3)c(F)c2)cc1CN(C)CCN(C)C.O=C(O)C(F)(F)F | 88% | 0% | 24%
CCNc1cc(C)nc(Nc2ccc(NC(=O)c3ccccc3Br)cc2)n1 | 100% | 56% | 46%
CCCN1CCC(c2c[nH]c3ccc(NC(=O)Nc4cccc(Cl)c4Cl)cc23)CC1 | 100% | 17% | 30%
CN1CCC(Oc2ccc(CN3CC[C@H](NC(=O)c4ccc(F)c(F)c4)C3)c3ccccc23)C1.O=C(O)C(F)(F)F (stereo partly drawn) | 91% | 27% | 20%
O=C(/C=C/C=C/c1ccc(Cl)c(Cl)c1)NCCCCCN1CCCC2CCCCC21 (stereo not drawn) | 91% | 48% | 41%
O=C(Nc1ccc(-c2nc3cc4ccccc4cc3[nH]2)cc1)c1cccc(Br)c1 | 100% | 89% | 50%
COc1cc2c(cc1C(F)(F)F)N(C(=O)Nc1cc(F)c(F)c(-c3cccnc3)c1)CC2 | 90% | 15% | 20%
CN(C)CCOc1ccc(NC(=O)Nc2ccnc3c(Br)cccc23)cc1Cl | 97% | 25% | 10%
O=C(NCc1ccc(C(=O)NC2CCCCCC2)cc1)c1ccc(O)c(-c2ccc(Cl)c(Cl)c2)c1 | 83% | 21% | 0%
CCCCCCCCS(=O)(=O)NCCCC1CCN(CCCCCNC(=O)C=Cc2ccc(Cl)c(Cl)c2)CC1 | 91% | 26% | 100%
O=C(c1cc(-c2cccs2)n[nH]1)N1CCN(S(=O)(=O)c2ccc(Cl)cc2)CC1 | 96% | 95% | 0%
